Reference: PubChem BioAssay (NCATS)
Inconclusive results are not listed. Where a call stands in place of a potency, no number is given. The source made the active and inactive calls. Calls follow the shape of the dose curve; as a rule, active = well fitted inhibition curve with a large enough effect; inconclusive = small, poorly fitted or top-dose-only effect; inactive = flat fitted curve, though single readings scatter. *1 amine or outer side, *2 acyl side, *3 side chain or, on linkers, in order; H or OH if unused. Where a SMILES comes first, the peptide text is derived from it. [ ]: non-standard residue; d: D form. X5 = CC(CC(O[*:1])C(=O)[*:2])C(=O)O; NMeV = CN[CH](C(=O)O)C(C)C; NMeA = CN[CH](C)C(=O)O; βAla = NCCC(=O)O

Target: Phospholipid hydroperoxide glutathione peroxidase GPX4 (Homo sapiens) (UniProt P36969)
Assay: Primary qHTS Assay for Inhibitors of Recombinant Selenoprotein Glutathione Peroxidase 4 (GPX4) (AID 1845192); also: nearly all actives have a fitted effect of over 65% in size
Settings: recombinant GPX4, GR-coupled NADPH fluorescence, 15 min; series mostly up to 50 µM
From the text: Assay Provider: Elias S.J. Arner MD PhD.
Department of Medical Biochemistry and Biophysics
Karolinska Institutet, Solna, Stockholm, Sweden
Selenoprotein glutathione peroxidases (GPX), like the ubiquitously expressed GPX1 and the ferroptosis modulator GPX4, enact their antioxidant activities by reducing hydroperoxides using glutathione. […] GPX1 and GPX4 inhibitors have thus shown promise as anti-cancer agents. Existing inhibitors are often promiscuous, or modulate GPX activity only indirectly, so novel direct inhibitors identified through screening against GPX1 and GPX4 could be valuable. Here, we developed optimized glutathione reductase (GR)-coupled GPX assays for the biochemical high-throughput screen (HTS) of almost 12,000 compounds with known mechanisms of action. Initial hits were triaged using a GR counter-screen, assessed for isoform specificity using a separate GPX2 assay, and were assessed for general selenocysteine-targeting activity using a thioredoxin reductase (TXNRD1) assay. With this suite of assays, we identified novel GPX1/GPX2- and GPX4-specific inhibitors and can here present a validated pipeline for future discovery research for selenoprotein-targeting agents.
SEQUENCE No. (e.g., 1, 2, 3, etc.); […] (e.g., Cells, Incubation, Reagent, etc.); VALUE; DESCRIPTION.
1; Reagent 1; 3 uL; 333.33 nM GPx4 enzyme or no enzyme control in 1536-well, black, solid Greiner assay plate.
2; Compound; 25 nL; Kalypsis pin tool (Wako USA) equipped with a 1536-well pin head.
3; Incubation; 30 min; room temperature.
4; Reagent 2; 1 uL; 500 nM GR, 5 mM GSH, 2.5 mM NADPH solution
5; Reagent 3; 1 uL; 2.5 mM CHP in 50% EtOH.
6; Detection; Fluorescence; ViewLux microplate reader, excitation 340 nm and emission 450 nm.
7; Incubation; 15 min; room temperature.
8; Detection; Fluorescence; ViewLux microplate reader, excitation 340 nm and emission 450 nm.
NOTES (numbers refer to Sequence numbers above)
1. 3 µL of 333.33 nM GPX4 and 0.016% BSA in assay buffer (50 mM Tris-HCl, 2 mM EDTA (pH 7.5), 150 mM NaCl) was added to columns 3-48 of 1536-well plates using a BioRAPTR Flying Reagent Dispenser (Let's Go Robotics (LGR), Carlsbad, CA). A no-enzyme control (0.01% BSA in TES assay buffer) was added to columns 1-2.
2. 25 nL, library and DMSO controls were added to each well with a pin tool (Kalypsys).
3. The assay plates were incubated for 30 minutes at room temperature.
4. 1 µL of master mix (500 nM glutathione reductase (GR), 5 mM reduced glutathione (GSH), 2.5 mM NADPH in assay buffer) was added.
5. 1 µL of cumene hydroperoxide (CHP) ([2.5 mM] in 50% EtOH) was then added within 5 minutes to initiate the reaction. Final concentrations were: 200 nM GPX4, 1 mM GSH, 0.5 mM CHP, 0.5 mM NADPH, 100 nM GR, 0.01% BSA.
6. Initial fluorescence readout (t=0) at 340/450 nm was measured using a ViewLux multimodal detector (PerkinElmer, Waltham, MA).
8. Endpoint fluorescence readout (t=15) at 340/450 nm was measured 15 min after room temperature incubation.
Potency is read from the fitted curve at half-maximal effect.

Phospholipid hydroperoxide glutathione peroxidase GPX4 (Homo sapiens), sequence (P36969 whole entry, looked up): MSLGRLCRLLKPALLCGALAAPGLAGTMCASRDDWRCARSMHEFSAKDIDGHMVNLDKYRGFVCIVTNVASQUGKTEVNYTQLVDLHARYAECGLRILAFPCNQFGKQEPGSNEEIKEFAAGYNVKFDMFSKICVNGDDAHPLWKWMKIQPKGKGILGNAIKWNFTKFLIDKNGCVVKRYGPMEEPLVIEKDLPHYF

| Structure (SMILES) | Potency |
| --- | --- |
| C=C1[C@@H](C)[C@H]2[C@H](Cc3ccccc3)NC(=O)[C@]23[C@H](OC(C)=O)/C=C/[C@](C)(O)C(=O)[C@@H](C)C/C=C/[C@H]3[C@@H]1O | inactive |
| C[C@@H]1CN(Cc2ccc(F)cc2)CCN1C(=O)COc1ccc(Cl)cc1NC(N)=O | inactive |
| CN(C)[C@@H]1C(=O)C(C(N)=O)=C(O)[C@@]2(O)C(=O)C3=C(O)c4c(O)ccc(Cl)c4[C@@](C)(O)C3C[C@@H]12 (stereo not given in full) | inactive |
| CC(=O)C1CCC2C3CCC4C[C@@H](O)CCC4(C)C3CCC12C (stereo not given in full) | inactive |
| C[N@@+]1(CC2CC2)CC[C@]23c4c5ccc(O)c4O[C@H]2C(=O)CC[C@@]3(O)[C@H]1C5 | inactive |
| O=C1CN=C(c2ccccc2Cl)c2cc(Br)ccc2N1 | inactive |
| Cc1ccc2c(c1)[C@H]1CN(C)CC[C@H]1N2C(=O)CSc1nnnn1-c1ccc(Cl)cc1 | inactive |
| CC1=CC2OC3CC(O)[C@](C)([C@@]2(C)C(O)C1=O)[C@]31CO1 (stereo not given in full) | inactive |
| C=C1[C@@H](C)C2[C@H](Cc3ccccc3)NC(=O)[C@@]23C(/C=C/C[C@H](C)C[C@@](C)(O)/C=C/[C@@H]3OC(C)=O)[C@@H]1O (stereo not given in full) | inactive |
| CO[C@@H]1[C@H](O)[C@@H](O[C@@H]2C[C@H]3CC[C@@H]4C(CC[C@]5(C)[C@@H](C6=CC(=O)OC6)CC[C@]45O)[C@@]3(C)[C@H](O)C2)O[C@H](C)[C@@H]1O (stereo not given in full) | inactive |
| COC1CC(O[C@H]2CC[C@]3(C)C4CC[C@]5(C)[C@@H](C6=CC(=O)OC6)[C@@H](OC(C)=O)C[C@]5(O)C4CC[C@@H]3C2)OC(C)C1O (stereo not given in full) | inactive |
| c1ccc([C@@H]2C[C@H]2NC2CCNCC2)cc1 | inactive |
| C[C@@H]1C[C@@H](O)[C@]2(O)O[C@@H]3C[C@@]4(C=O)C(CC[C@@H]5C4CC[C@]4(C)[C@@](O)(C6=CC(=O)OC6)CC[C@]54O)C[C@H]3OC2O1 (stereo not given in full) | inactive |
| CN1C(=O)C(Cc2ccc3ccccc3c2)N=C(c2ccc(O)cc2)c2cc(Cl)ccc21 (stereo not given) | inactive |
| CC(=O)O[C@@H]1[C@@H](O)[C@H]2O[C@@H]3C=C(C)[C@@H](O)C[C@]3(CO)[C@]1(C)[C@]21CO1 | inactive |
| CCCN(CCC)[C@@H]1CCc2ccc3[nH]c(C#N)cc3c2C1 | inactive |
| CCC(C)/C=C(C)/C=C/C1=CC2=C(Cl)C(=O)C(C)(OC(C)=O)C(=O)C2=CO1 (stereo not given) | inactive |
| C1=C(c2cnc[nH]2)c2ccsc2CC1 | inactive |
| N#Cc1ccccc1-c1cc(-c2ccccn2)cn(-c2ccccc2)c1=O | 25.5 µM (active) |
| CCC1(O)CCC2C3CCC4=CC(=O)CCC4C3CCC21CC (stereo not given) | inactive |

| Structure (SMILES) | Potency |
| --- | --- |
| CCC(C)C1NC(=O)C2CCCN2C(=O)C(CC(C)C(=O)O)OC(=O)CCNC(=O)C(C)N(C)C(=O)C(C(C)C)N(C)C1=O (stereo not given) (cyclo([X5]PI[NMeV][NMeA][βAla]); configuration not given here) | inactive |
| Cc1cccc(NC(=O)c2ccc(C(F)(F)F)cc2C(=O)O)n1 | inactive |
| COc1ccc2c(c1)c(CCN(C)C)cn2S(=O)(=O)c1ccccc1 | inactive |
| CCCCn1cc(C(=O)c2cccc3ccccc23)c2ccccc21 | inactive |
| CC[C@H]1C2CC3[C@@H]4N(C)c5ccccc5[C@]45C[C@@H]([C@H]2[C@H]5O)N3[C@@H]1O | inactive |
| C=C1CC[C@H]2[C@@H](/C=C(\C)C(=O)[C@@]3(OC(C)=O)C[C@H](C)[C@H](OC(=O)c4ccccc4)[C@@H]3[C@H]1OC(C)=O)C2(C)C | inactive |
| CC1=CC2/C=C(\C)CCC(O)C(O)C(O)CC(=O)C23C(=O)NC(CC(C)C)C3C1C (stereo not given) | inactive |
| Cc1c(N[C@@H](c2nnc(-c3ccc(C#N)cc3)o2)[C@H](C)O)ccc(C#N)c1Cl | inactive |
| NC(=O)[C@@H](CC1CC1)[C@@H](CCC(F)(F)F)C(=O)N[C@H]1N=C(c2ccccc2)c2cccc(F)c2NC1=O | inactive |
| CN1C(=O)N(c2ccc(C#N)c(C(F)(F)F)c2)C(=O)[C@@]1(CO)c1ccccc1 | inactive |
| CCCCCCC1C(=O)O[C@H](C)[C@H](NC(=O)c2cccc(NC=O)c2O)C(=O)O[C@@H](C)[C@@H]1OC(=O)CC(C)C (stereo not given in full) | inactive |
| CC(C)(O)/C=C/C(=O)[C@](C)(O)[C@H]1[C@H](O)C[C@@]2(C)[C@@H]3CC=C4[C@@H](C[C@H](O)C(=O)C4(C)C)[C@]3(C)C(=O)C[C@]12C | inactive |
| CC[C@@H]1C[C@H]2CC[C@H](O2)[C@H](C)C(=O)O[C@@H](C)C[C@@H]2CC[C@@H](O2)[C@@H](C)C(=O)O[C@H](CC)C[C@H]2CC[C@H](O2)[C@H](C)C(=O)O[C@@H](C)C[C@@H]2CC[C@@H](O2)[C@@H](C)C(=O)O1 | inactive |
| COc1cc2c(cc1O)C1(C)CCC(O)C(C)(C)C1CC2=O (stereo not given) | inactive |
| N#Cc1cn([C@@H]2O[C@H](CO)[C@H](O)[C@@H]2O)c2ncnc(N)c12 | inactive |
| C=C(C)[C@@]12O[C@@H]1[C@@]1(C)C(=CC2=O)CC[C@@H](OC(C)=O)[C@@H]1C | inactive |
| CN1CCc2cc3c(cc2[C@H]1[C@@H]1OC(=O)c2c1ccc1c2OCO1)OCO3 | inactive |
| CNC(=O)c1cc(C#N)cc(C)c1NC(=O)c1cc(Br)nn1-c1ncccc1Cl | inactive |
| CO[C@H]1[C@@H](O)CC(OC2[C@@H](O)CC(OC3[C@@H](O)C[C@H](OC4CC[C@@]5(C)C(CCC6C5CC(O)[C@]5(C)[C@H](C7=CC(=O)OC7)CCC65O)C4)O[C@@H]3C)O[C@@H]2C)O[C@@H]1C (stereo not given in full) | inactive |
| COC1C=CC23c4cc5c(cc4COC2(O)CN(C)C3C1)OCO5 (stereo not given) | inactive |
